Assay outcomes deposited in PubChem by National Center for Advancing Translational Sciences (NCATS).
An excerpt weighted towards active compounds, which were near 11% of everything screened.
PNC inhibitor = inhibitors of perinucleolar compartment assembly | PC3M PTB-GFP, PNC prevalence imaging, 16 h; active compounds read low | activity change (PNC), negative = inhibition, % at 10 µM | 140,000 compounds, 3.1% hits | AID 2417;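 active means readout at or below -70, meaning at least 70% loss of cells showing the perinucleolar compartment, a nuclear body marking cancer cells; inconclusive means readout between -30 and a set limit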;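 further: plate controls were DMSO wells for no effect and camptothecin positive control wells for full effect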
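Compounds are pinned in duplicate onto adhered PC3M cells stably expressing GFP-tagged PTB and incubated 16 h at 37 C. Cells are then fixed, nuclei stained with Hoechst, and PNC-positive cells counted.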
IMPase inh = IMPase inhibition in cells. P97697. CHO-M1 cells, IP1 accumulation, HTRF TR-FRET ratio. inhibition (IP1 accumulation), % at 46.1 µM. 120,000 tested, under 10 active; active means well fitted curve in the direction sought with a large enough effect in the signal ratio, not every such curve was filed as active; inconclusive means small, poorly fitted or top-dose-only effect, or a change in a side signal; inactive means no such curve, though single readings can be large or run the other way; the % refers to the signal ratio;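 further: cells stimulated with carbachol in lithium chloride buffer; plate controls were DMSO basal wells for no effect and reference inhibitor wells for full effect; higher means more IMPase inhibition seen as more IP1 and lower FRET ratio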
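CHO-M1 cells (CHO stably expressing M1 receptor), compound up to 46 uM final, stimulated with carbachol (50 uM as added) in buffer with 50mM LiCl, pH 7.4, 30 min at 37C. Cytosolic IP1 read by TR-FRET; AC50 from Hill fits.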
ALDH1A1 block = inhibitors of human aldehyde dehydrogenase 1A1. 220,000 compounds, 7.3% hits. AID 1030. Potency, µM (series often up to 75.3 µM), inactives show top-dose activity, negative = inhibition, usual class: inhibitors. P00352. Purified ALDH1A1, NADH fluorescence, propionaldehyde substrate;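 further: potency means the concentration at half of the fitted maximal effect; plate controls were no enzyme wells and a reference inhibitor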
Target sequence (P00352 whole entry, looked up): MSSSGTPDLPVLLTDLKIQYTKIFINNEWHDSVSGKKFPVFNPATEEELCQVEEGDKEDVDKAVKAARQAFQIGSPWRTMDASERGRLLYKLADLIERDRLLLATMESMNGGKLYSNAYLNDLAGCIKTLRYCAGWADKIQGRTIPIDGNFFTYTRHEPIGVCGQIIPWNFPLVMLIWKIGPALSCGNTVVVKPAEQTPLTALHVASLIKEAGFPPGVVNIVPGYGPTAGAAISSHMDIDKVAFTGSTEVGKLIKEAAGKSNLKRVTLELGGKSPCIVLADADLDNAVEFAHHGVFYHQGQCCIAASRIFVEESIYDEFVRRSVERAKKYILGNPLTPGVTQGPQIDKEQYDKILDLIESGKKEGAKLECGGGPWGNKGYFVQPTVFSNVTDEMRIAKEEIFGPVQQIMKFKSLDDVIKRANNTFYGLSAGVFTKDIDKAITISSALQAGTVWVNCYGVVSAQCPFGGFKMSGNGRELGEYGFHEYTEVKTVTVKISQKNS
IMPase Li inh = membrane-permeable IMPase blocker, potentiated with lithium. Potency, µM (titrated, usually from 59.4 µM), inactives show at the top dose activity, negative = IMPase inhibition, usual class: inhibitors. CHO-M1 cells, IP1 TR-FRET (IP-One), carbachol + lithium. 210,000 compounds, 0.35% hits; active means well fitted inhibition curve with a large enough effect; inconclusive means small, poorly fitted or top-dose-only effect; inactive means no such curve, though single readings can be large or run the other way;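 further: IP1 builds up when IMPase is blocked and the TR-FRET signal falls; potency means the concentration at half of the fitted maximal effect; plate controls were basal vehicle for no effect and high inhibitor control for full effect; nearly all actives have a fitted effect of over 50% in size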
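CHO cells stably expressing M1 receptor (2000/well) were cultured 16–30 h, then exposed to compounds with a small lithium addition for 30 min at 37C. IP1 was measured by TR-FRET competition; AC50 from Hill fits.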
HPGD inh = blocks human HPGD enzyme activity. P15428. purified HPGD, NADH fluorescence kinetic, PGE2 substrate. Potency, µM, inactives show at the top dose activity change, negative = inhibition, actives largely listed as inhibitors. 150,000 compounds, 4.3% hits; further: potency means the concentration at half of the fitted maximal effect
Target sequence (P15428 whole entry, looked up): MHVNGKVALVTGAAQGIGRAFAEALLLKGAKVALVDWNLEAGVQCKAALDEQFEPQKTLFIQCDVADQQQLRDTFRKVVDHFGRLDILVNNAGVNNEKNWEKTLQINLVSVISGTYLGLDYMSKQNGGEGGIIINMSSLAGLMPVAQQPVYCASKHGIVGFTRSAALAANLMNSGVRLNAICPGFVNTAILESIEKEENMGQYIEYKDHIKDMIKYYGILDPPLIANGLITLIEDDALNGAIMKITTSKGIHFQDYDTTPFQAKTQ
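20 nM HPGD preincubated 15 min at room temperature with compound in 50 mM Tris-HCl pH 8, 0.01% Tween 20. Started with 1 mM NAD+ and 30 uM prostaglandin E2; NADH fluorescence (360/450 nm) read 5 times over 30-s intervals, last minus first.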
* hit, by the source's call; ? = inconclusive; · = no result shown; ! = a repeat was not active; [ ] = remark or other dose. Unless noted, the call rests on the fitted dose curve; in most records, active means well fitted inhibition curve with a large enough effect (not every such curve was filed as active); inconclusive means small, poorly fitted or top-dose-only effect, or another doubt; inactive means no such curve, though single readings can be large or run the other way. Unless noted, on the % scale 0 is the no-effect control and ±100 the full control effect.

SMILES	PNC inhibitor	IMPase inh	ALDH1A1 block	IMPase Li inh	HPGD inh
CCOC(=O)N1CCN(c2c(-c3ccc(C)c(C)c3)c(=O)c2=O)CC1	-100*	-4	-11%	0%	-15%
COc1ccc(N2C(=O)CC(Sc3nc(C)cc(C)c3C#N)C2=O)cc1 (centres undefined)	16	·	?	1%	-5%
CC1=NN(c2ccc(C(=O)OC(C)C)cc2)C(=O)/C1=C\C=C\c1ccco1	366	-2	?	25%	-23%
Cc1c(NC(=S)NC(=O)c2sc3ccccc3c2Cl)cccc1C(=O)O	·	·	25µM*	-13%	·
CC(C)(C)c1cnnn1-c1ccc(NC(=O)c2ccc3c(c2)OCO3)cc1	3	-14	12µM*	18%	-26%
CC(C)COP(=O)(c1ccc(N(C)C)cc1)C(O)c1ccncc1 (centres undefined)	38	-5	13µM*	7%[38.3 µM]	28µM*
CC(=O)Oc1ccc(N2C(=O)C3C4C=CC(CO)(O4)C3C2=O)cc1 (centres undefined)	-18	4	0.71µM*	-4%[38.3 µM]	22µM*
Cc1ccc2[nH]c(=O)c(CN(CCc3ccccc3)Cc3nnnn3CC3CCCO3)cc2c1 (centres undefined)	212	-1	22µM*	11%	-18%
CC(=O)c1ccc(Nc2nc3ccccc3nc2-n2nc(C)cc2C)cc1	·	-5	·	·	·
COc1ccc(NS(=O)(=O)c2ccc(N3CCCC3)c(NC(=S)Nc3cccc(C)c3C)c2)cc1	?	·	8.9µM*	6%	13µM*
COc1ccccc1CNC(=O)C1CCCN1S(=O)(=O)c1cccc2cccnc12 (centres undefined)	0	-8	?	-19%[38.3 µM]	22µM*
Cc1nn(C(C)C(=O)N2CCOCC2)c(C)c1[N+](=O)[O-] (centres undefined)	35	-10	2%	-7%	-9%
CCOC(=O)N1CCN(C(=O)C2CCN(CC3CCCCC3)CC2)CC1	-114*	·	4%	9%	1%
Cc1ccc(C2(CCNCc3ccc(N(C)C)cc3)CCOC(C(C)C)C2)cc1 (centres undefined)	·	·	25µM*	2%	·
COc1ccc(OC)c(N(CC(=O)Nc2cccnc2)S(=O)(=O)c2ccccc2)c1	5	5	-8%	13%[38.3 µM]	7.9µM*
COc1ccc(CNC(=S)N/N=C/c2ccc(O)c(OC)c2)cc1	-26	·	1%	6%	-15%
C[C@@H]1[C@H](C)CC[C@@]2(C(=O)O[C@H]3O[C@@H](CO[C@H]4O[C@@H](CO)[C@@H](O[C@H]5O[C@@H](C)[C@@H](O)[C@@H](O)[C@@H]5O)[C@@H](O)[C@@H]4O)[C@@H](O)[C@@H](O)[C@@H]3O)CC[C@]3(C)C(=CC[C@H]4[C@@]5(C)C[C@@H](O)[C@@H](O)[C@](C)(CO)[C@@H]5CC[C@@]43C)[C@@H]12	·	-15[20.6 µM]	6%[20.9 µM]	4%	-3%
COc1cc(/C=C2\SC(c3ccc(C)cc3)=NC2=O)ccc1O	-95*	39	?	28%	?
CC(C)c1ccccc1NC(=O)C(Cc1c[nH]c2ccccc12)NC(=O)OC(C)(C)C (centres undefined)	·	3	·	·	·
CNc1ccc(Br)cc(C(=O)/C=C/c2ccc(OC)cc2)c1=O	-109*	·	28µM*	1%	-25%
Cc1cccc(Cn2c(=O)n(CCCC(=O)NCc3ccccc3Cl)c(=O)c3ccccc32)c1	·	2	·	·	·
Cn1c(SCC(=O)NCc2ccco2)nnc1-c1ccc(S(=O)(=O)N2CCOCC2)cc1	-100*	-1	-16%	-6%[38.3 µM]	-2%
CC1CCc2nn(CC(=O)NCCCN3CCOCC3)cc2C1 (centres undefined)	-29	-1	15%	29%[38.3 µM]	-2%
CCOc1ccc(NC(=O)C2CCC(N3C(=O)C4CC=CCC4C3=O)CC2)cc1 (centres undefined)	45	0	4µM*	16%[38.3 µM]	-19%
CC(C)c1nnc(N2C(=O)c3oc4ccccc4c(=O)c3C2c2ccccc2F)s1 (centres undefined)	·	5	·	·	·
SMILES	PNC inhibitor	IMPase inh	ALDH1A1 block	IMPase Li inh	HPGD inh
Cc1nc(N2CCOCC2)c2nc(-c3ccccc3)n(CC(C)(C)CN(C)C)c2n1	·	·	?	-7%	?
c1ccc(-n2nnnc2OCCOc2nnnn2-c2ccccc2)cc1	7	6	2.5µM*	0%[38.3 µM]	-6%
c1ccc2c(c1)CCC[C@H]2C1=NCCN1	·	0	·	·	·
Cn1c(-c2ccc(F)cc2)cnc1NCc1cc2c(cc1[N+](=O)[O-])OCO2	?	10	3%	-9%	-17%
Cc1ccc(SCCNS(=O)(=O)c2ccc(F)cc2)cc1	4	10	16µM*	15%[38.3 µM]	-7%
N/C(=N\OC(=O)CC1CCCCC1)c1cccc([N+](=O)[O-])c1	16	·	13µM*	2%	-10%
Cn1c(CNC(=O)c2ccccc2F)nnc1SCC(=O)N1CCN(c2ccccc2)CC1	·	·	?	6%	·
Cc1cc(NC(=O)CCS(=O)(=O)c2nc(-c3ccccc3)cc(C(F)(F)F)n2)no1	34	9	-1%	37%[38.3 µM]	?
Cc1ccc(N2C(=O)SC(N(CC(=O)O)c3cccc(C)c3)C2=O)cc1 (centres undefined)	15	-10	?	-7%[38.3 µM]	4%
Cc1cc(=O)[nH]c(SCC(=O)NCC2CCCCC2)c1C#N	·	·	-16%	1%	·
O=C(CSCc1ccc([N+](=O)[O-])cc1)NC1CC1	2	·	6%	0%	0%
CC1CCN(C(=O)C2CCN(S(=O)(=O)c3cccc4nonc34)CC2)CC1	40	6	?	7%[38.3 µM]	16µM*
Nc1ccc(C(=O)Nc2cccc(N)c2)cc1	·	·	9%	·	·
CC(=O)c1cccc(N(C(=O)Cn2nnc3ccccc32)C(C(=O)NCC2CCCO2)c2ccc(N3CCOCC3)cc2)c1 (centres undefined)	·	·	5%	-2%	·
CCn1c2ccccc2c2cc(NC(=O)CSc3nnc(-c4cccc(C)c4)o3)ccc21	?	3	18µM*	-13%[38.3 µM]	-10%
CC1CCCN(C(=O)CSc2nnc3n(C4CCCC4)c(=O)c4ccccc4n23)C1 (centres undefined)	54	5	7.9µM*	20%[38.3 µM]	20µM*
Cc1cc(Nc2ccccc2)n(-c2ccccc2)n1	-18	16	-1%	22%[38.3 µM]	18µM*
N#CC1=C2SCN(c3ccc(F)cc3)CN2C(=O)CC1c1cccc(F)c1 (centres undefined)	29	-6	1.9µM*	?	5.6µM*
O=C(Nc1ccccc1-c1ccccc1)C(c1ccccc1)c1ccccc1	-8	·	-16%	15%	-4%
O=C(CCSc1ccccc1)NCCSCc1ccco1	-24	3	11µM*	·	·
CCN1C(=S)SC(=O)C1=C1C=C(C)OC(C)=C1	28	5	-2%	10%[38.3 µM]	-12%
COCCSc1ccccc1C(=O)Nc1ccc2c(c1)OCO2	·	·	-9%	2%	·
CCOc1c(Br)cc(C2C=C(C(=O)O)Nc3ncnn32)cc1OC (centres undefined)	·	5	·	·	·
CN(C)c1ccc(C(=C2C=CC(=[N+](C)C)C=C2)c2c(O)c(S(=O)(=O)O)cc3cc(S(=O)(=O)O)ccc23)cc1	·	·	3.5µM*	112%	-7%
CCSc1nnc([C@@H]2CCCN2C(=O)OC(C)(C)C)o1	-8	?	?	-21%[38.3 µM]	-8%
